Reference: PubChem BioAssay (NCI)
This is part of a sample that, as a whole, favours compounds with a hit. Of some 83,000 tested, about 20% had one in any assay.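 Results are percent growth after 48 hours of single-concentration exposure. 100 means growth as in untreated cells, lower positive values show inhibition; negative values down to -100 show cell death.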 Activity calls are given as the source filed them. Rule for the calls: active = growth percent below 10; inactive = the rest.

Columns and labels:
Test in all cases: NCI-60 one-dose screen, 48 h (100 = growth as untreated, 0 = no growth, -100 = all killed)
Conditions in all cases: 10 µM unless noted
NCI-H23 lung = test system: NCI-H23 lung
NCI-H226 lung = test system: NCI-H226 lung
NCI-H322M lung = test system: NCI-H322M lung
HOP-62 NSCLC = test system: HOP-62 NSCLC
NCI-H460 lung = test system: NCI-H460 lung
NCI-H522 lung = test system: NCI-H522 lung
A549/ATCC NSCLC = test system: A549/ATCC NSCLC
786-0 renal = test system: 786-0 renal
COLO 205 colon = test system: COLO 205 colon
DU-145 prostate = test system: DU-145 prostate
K-562 leukemia = test system: K-562 leukemia
MALME-3M melanoma = test system: MALME-3M melanoma
MDA-MB-231 breast = test system: MDA-MB-231 breast
RXF 393 renal = test system: RXF 393 renal
SF-268 CNS = test system: SF-268 CNS
SF-295 CNS = test system: SF-295 CNS
SF-539 CNS = test system: SF-539 CNS
UACC-257 melanoma = test system: UACC-257 melanoma
M14 melanoma = test system: M14 melanoma

Measured: growth

COc1c(F)ccc(C(=O)Nc2ccc3nc(NC(=O)C4CCCN(S(=O)(=O)c5ccc(Br)s5)C4)sc3c2)c1F (configuration not stated)
inactive: NCI-H23 lung 82.7% | NCI-H226 lung 75.1% | NCI-H322M lung 97.9% | HOP-62 NSCLC 104% | NCI-H460 lung 86.5% | NCI-H522 lung 74.2% | A549/ATCC NSCLC 79.7% | 786-0 renal 61.5% | COLO 205 colon 101% | DU-145 prostate 88% | K-562 leukemia 68.9% | MALME-3M melanoma 88.9% | MDA-MB-231 breast 81.6% | RXF 393 renal 36.1% | SF-268 CNS 64.1% | SF-295 CNS 69.3% | SF-539 CNS 78% | UACC-257 melanoma 88.7% | M14 melanoma 89.7%

Cc1ccc(C(SCCNCc2cc(N(C)C)ccn2)(c2ccccc2)c2ccccc2)cc1
active: NCI-H23 lung -35.8% | NCI-H226 lung -6.05% | HOP-62 NSCLC -1.31% | NCI-H460 lung -26.6% | NCI-H522 lung -78.8% | A549/ATCC NSCLC -3.31% | 786-0 renal -76.6% | COLO 205 colon -71.6% | DU-145 prostate -8% | K-562 leukemia -42.7% | MALME-3M melanoma -94.4% | MDA-MB-231 breast -56.9% | RXF 393 renal -47.3% | SF-268 CNS -2.09% | SF-295 CNS -96.1% | SF-539 CNS -99.1% | UACC-257 melanoma -65.4% | M14 melanoma -84.3%
inactive: NCI-H322M lung 23.1%

O=C(Cn1c2c(sc1=O)[C@H]1[C@@H](O)[C@@H](O)[C@H](O)[C@@H]1CS2)N1CCOCC1
inactive: NCI-H23 lung 105% | NCI-H226 lung 101% | NCI-H322M lung 107% | HOP-62 NSCLC 92.7% | NCI-H460 lung 106% | NCI-H522 lung 91.7% | A549/ATCC NSCLC 106% | 786-0 renal 98.7% | COLO 205 colon 116% | DU-145 prostate 112% | K-562 leukemia 106% | MALME-3M melanoma 98.8% | MDA-MB-231 breast 106% | RXF 393 renal 117% | SF-268 CNS 97.7% | SF-295 CNS 105% | SF-539 CNS 96.8% | UACC-257 melanoma 110% | M14 melanoma 112%

O=C(Cn1c(/C=C/c2ccccc2)nc2ccccc2c1=O)Nc1ccc(Cl)cc1
inactive: NCI-H23 lung 59.8% | NCI-H226 lung 30.2% | NCI-H322M lung 74.8% | HOP-62 NSCLC 57.9% | NCI-H460 lung 38.7% | NCI-H522 lung 76.7% | A549/ATCC NSCLC 33.8% | COLO 205 colon 78.4% | DU-145 prostate 71.3% | K-562 leukemia 85.2% | MALME-3M melanoma 59.1% | SF-268 CNS 75.2% | SF-295 CNS 59.1% | SF-539 CNS 58.7% | UACC-257 melanoma 83.6% | M14 melanoma 81.7%
active: 786-0 renal -48.9% | MDA-MB-231 breast 4.32% | RXF 393 renal -8.9%

COCOc1ccc2c(=O)c(C)c(C(=O)N[C@@H](Cc3ccccc3)C(O)C(=O)NCCc3ccc(OC)cc3)oc2c1 (some centres not stated)
inactive: NCI-H23 lung 109% | NCI-H226 lung 110% | NCI-H322M lung 103% | HOP-62 NSCLC 106% | NCI-H460 lung 133% | NCI-H522 lung 98.4% | A549/ATCC NSCLC 100% | 786-0 renal 106% | COLO 205 colon 139% | DU-145 prostate 106% | K-562 leukemia 84.1% | MALME-3M melanoma 111% | MDA-MB-231 breast 99% | RXF 393 renal 99.1% | SF-268 CNS 120% | SF-295 CNS 107% | SF-539 CNS 109% | UACC-257 melanoma 116% | M14 melanoma 118%

C=C1CC[C@@H]2[C@]3(C)COC(c4cn[nH]c4-c4cccc(Cl)c4)O[C@@H]3CC[C@@]2(C)[C@@H]1C/C=C1/C(=O)OCC1O (some centres not stated)
active: NCI-H23 lung -79.8% | NCI-H226 lung -91.1% | HOP-62 NSCLC 0.166% | NCI-H460 lung -3.88% | NCI-H522 lung -60% | A549/ATCC NSCLC -19.2% | 786-0 renal -92.7% | COLO 205 colon -35% | K-562 leukemia 5% | MALME-3M melanoma -50.7% | MDA-MB-231 breast -52.7% | RXF 393 renal -91% | SF-295 CNS -32.8% | SF-539 CNS -89.8% | UACC-257 melanoma -33.1% | M14 melanoma -73.4%
inactive: NCI-H322M lung 37.9% | DU-145 prostate 25.5% | SF-268 CNS 34.3%

COc1ccc(-c2ccnc(SCc3cc4ccccc4[nH]c3=O)n2)cc1OC
inactive: NCI-H23 lung 15.6% | A549/ATCC NSCLC 11.7% | DU-145 prostate 36.4% | K-562 leukemia 62.9% | SF-268 CNS 23% | UACC-257 melanoma 29.5% | M14 melanoma 45.4%
active: NCI-H226 lung -23.1% | NCI-H322M lung -51.5% | HOP-62 NSCLC -53.5% | NCI-H460 lung 8.25% | NCI-H522 lung -21.2% | 786-0 renal -25.4% | COLO 205 colon 4.51% | MALME-3M melanoma 8.86% | MDA-MB-231 breast -51.8% | RXF 393 renal -30.4% | SF-295 CNS -78.3% | SF-539 CNS -84.7%

O=C(CN1C(=O)/C(=C/c2ccccc2F)SC1=S)N1CCOCC1
inactive: NCI-H23 lung 89.1% | NCI-H226 lung 66.5% | NCI-H322M lung 90.3% | HOP-62 NSCLC 119% | NCI-H460 lung 102% | A549/ATCC NSCLC 95.5% | 786-0 renal 74.9% | COLO 205 colon 98.5% | DU-145 prostate 56.3% | K-562 leukemia 19.2% | MALME-3M melanoma 51.8% | MDA-MB-231 breast 92% | RXF 393 renal 71.8% | SF-268 CNS 99.1% | SF-295 CNS 108% | SF-539 CNS 82.3% | UACC-257 melanoma 89.6% | M14 melanoma 79.4%
active: NCI-H522 lung -83.2%
